Here are results for seven sequences from article PMC7862700, “An all-to-all approach to the identification of sequence-specific readers for epigenetic DNA modifications on cytosine”.

Experiment in all cases: DAPPL (digital affinity profiling via proximity ligation, sequencing); 10 mM Tris-HCl pH 7.5, 50 mM NaCl, 1 mM DTT, 4% glycerol, room temperature, 30 min; GST-TFs on glutathione beads, 16-mer random dsDNA library, 0.1% formaldehyde crosslink after washing; high values mean tight binding
What all share (conditions): protein: recombinant; tags: N-terminal GST; dsDNA, one strand shown

One assay concerns the target T1, ERF (Homo sapiens, UniProt P50548 1-548).
T1 sequence: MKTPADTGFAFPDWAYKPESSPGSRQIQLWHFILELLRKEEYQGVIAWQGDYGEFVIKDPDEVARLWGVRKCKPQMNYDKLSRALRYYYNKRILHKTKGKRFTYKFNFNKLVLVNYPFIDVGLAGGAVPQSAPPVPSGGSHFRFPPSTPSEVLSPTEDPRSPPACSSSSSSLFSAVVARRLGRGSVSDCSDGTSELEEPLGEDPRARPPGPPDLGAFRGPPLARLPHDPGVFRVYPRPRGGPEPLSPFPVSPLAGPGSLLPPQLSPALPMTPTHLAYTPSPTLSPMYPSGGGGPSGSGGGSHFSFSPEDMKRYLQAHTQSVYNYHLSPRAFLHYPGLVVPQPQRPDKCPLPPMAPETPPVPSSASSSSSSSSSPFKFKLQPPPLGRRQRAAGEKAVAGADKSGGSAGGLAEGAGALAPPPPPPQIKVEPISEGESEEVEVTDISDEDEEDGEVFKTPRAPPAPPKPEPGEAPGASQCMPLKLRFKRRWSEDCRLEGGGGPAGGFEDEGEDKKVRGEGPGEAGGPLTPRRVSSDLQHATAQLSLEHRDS
A digest of the protocol: (§1)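 Yeast served to express human transcription factors as GST fusions, which were then captured on glutathione beads and labelled with DNA barcodes. Pooled with a tag-only sample, they were incubated with 200 nmole of a 16-mer random double-stranded DNA library for 30 min at room temperature in Tris/NaCl/DTT/glycerol buffer, washed, crosslinked with 0.1% formaldehyde, ligated by proximity, amplified by PCR and sequenced. Dividing each hexamer's read frequency for a factor by its frequency for the tag-only sample gives the binding signal.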

The target in a further assay is T2, ETV3L (Homo sapiens, UniProt Q6ZN32 1-361).
T2 sequence: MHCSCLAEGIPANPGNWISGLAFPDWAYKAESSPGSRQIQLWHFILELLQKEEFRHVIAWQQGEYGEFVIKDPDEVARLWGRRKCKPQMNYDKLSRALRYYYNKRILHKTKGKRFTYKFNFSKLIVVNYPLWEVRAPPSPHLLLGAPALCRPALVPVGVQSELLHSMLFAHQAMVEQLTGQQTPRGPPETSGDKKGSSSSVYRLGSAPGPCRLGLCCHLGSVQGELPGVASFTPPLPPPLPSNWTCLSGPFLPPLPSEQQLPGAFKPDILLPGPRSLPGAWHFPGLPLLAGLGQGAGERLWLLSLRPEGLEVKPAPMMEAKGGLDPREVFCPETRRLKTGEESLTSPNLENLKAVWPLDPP
The procedure, abridged:
as §1

Another assay has as its target T3, ETS2 (Homo sapiens, UniProt P15036 1-469).
T3 sequence: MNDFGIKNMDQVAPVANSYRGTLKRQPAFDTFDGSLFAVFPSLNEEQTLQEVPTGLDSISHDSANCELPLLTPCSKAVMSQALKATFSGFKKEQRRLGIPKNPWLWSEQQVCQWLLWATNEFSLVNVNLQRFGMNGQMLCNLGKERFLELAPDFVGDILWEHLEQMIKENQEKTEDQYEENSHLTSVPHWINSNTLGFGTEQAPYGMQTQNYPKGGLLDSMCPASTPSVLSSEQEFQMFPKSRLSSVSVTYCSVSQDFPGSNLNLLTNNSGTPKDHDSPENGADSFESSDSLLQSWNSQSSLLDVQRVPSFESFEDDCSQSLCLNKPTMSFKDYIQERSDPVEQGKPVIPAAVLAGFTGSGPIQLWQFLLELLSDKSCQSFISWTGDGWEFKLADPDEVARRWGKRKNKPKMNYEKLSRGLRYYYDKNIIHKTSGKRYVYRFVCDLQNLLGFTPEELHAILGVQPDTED
The procedure, abridged:
as §1

In the next assay the target is T4, SPDEF (Homo sapiens, UniProt O95238 1-335).
T4 sequence: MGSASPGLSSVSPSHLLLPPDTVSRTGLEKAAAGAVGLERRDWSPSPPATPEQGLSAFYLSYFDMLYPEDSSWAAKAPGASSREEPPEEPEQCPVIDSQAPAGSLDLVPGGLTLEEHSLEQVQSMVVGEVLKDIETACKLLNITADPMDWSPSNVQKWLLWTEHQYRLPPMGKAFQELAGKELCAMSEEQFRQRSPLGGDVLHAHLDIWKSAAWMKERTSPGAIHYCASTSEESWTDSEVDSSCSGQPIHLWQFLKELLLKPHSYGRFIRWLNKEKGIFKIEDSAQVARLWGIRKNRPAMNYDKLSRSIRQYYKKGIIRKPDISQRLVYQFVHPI
The procedure, abridged:
as §1

In a further assay the target is T5, ETV7 (Homo sapiens, UniProt Q9Y603 1-341).
T5 sequence: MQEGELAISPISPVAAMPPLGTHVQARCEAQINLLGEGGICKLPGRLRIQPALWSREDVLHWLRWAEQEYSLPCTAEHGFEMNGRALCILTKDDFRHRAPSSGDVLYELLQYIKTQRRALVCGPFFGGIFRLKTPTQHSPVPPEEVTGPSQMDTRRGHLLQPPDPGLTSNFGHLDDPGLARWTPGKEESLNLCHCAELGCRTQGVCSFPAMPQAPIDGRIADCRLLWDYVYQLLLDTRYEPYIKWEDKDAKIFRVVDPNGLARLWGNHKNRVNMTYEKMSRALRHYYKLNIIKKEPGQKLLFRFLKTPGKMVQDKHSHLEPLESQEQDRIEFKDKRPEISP
A digest of the protocol:
as §1

For a further assay, the target named is T6, ELF5 (Homo sapiens, UniProt Q9UKW6-2 1-255).
T6 sequence: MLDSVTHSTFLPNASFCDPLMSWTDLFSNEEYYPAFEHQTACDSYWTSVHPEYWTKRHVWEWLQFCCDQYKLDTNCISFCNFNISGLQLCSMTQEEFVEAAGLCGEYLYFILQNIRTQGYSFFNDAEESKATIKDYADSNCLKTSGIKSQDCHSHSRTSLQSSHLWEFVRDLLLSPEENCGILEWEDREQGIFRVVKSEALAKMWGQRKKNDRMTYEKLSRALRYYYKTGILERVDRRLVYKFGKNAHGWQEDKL
A digest of the protocol:
as §1

The next assay has as its target T7, ETV3 (Homo sapiens, UniProt P41162-2 1-143).
T7 sequence: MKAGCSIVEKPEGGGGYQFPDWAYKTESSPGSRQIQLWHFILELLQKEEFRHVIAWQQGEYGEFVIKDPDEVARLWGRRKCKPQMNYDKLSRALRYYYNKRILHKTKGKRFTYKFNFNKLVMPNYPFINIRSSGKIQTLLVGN
The procedure, abridged:
as §1

A further assay has as its target ETV6 (Homo sapiens, UniProt P41212 1-452). The procedure, abridged: as §1

Chain of ETV6 (P41212 whole entry): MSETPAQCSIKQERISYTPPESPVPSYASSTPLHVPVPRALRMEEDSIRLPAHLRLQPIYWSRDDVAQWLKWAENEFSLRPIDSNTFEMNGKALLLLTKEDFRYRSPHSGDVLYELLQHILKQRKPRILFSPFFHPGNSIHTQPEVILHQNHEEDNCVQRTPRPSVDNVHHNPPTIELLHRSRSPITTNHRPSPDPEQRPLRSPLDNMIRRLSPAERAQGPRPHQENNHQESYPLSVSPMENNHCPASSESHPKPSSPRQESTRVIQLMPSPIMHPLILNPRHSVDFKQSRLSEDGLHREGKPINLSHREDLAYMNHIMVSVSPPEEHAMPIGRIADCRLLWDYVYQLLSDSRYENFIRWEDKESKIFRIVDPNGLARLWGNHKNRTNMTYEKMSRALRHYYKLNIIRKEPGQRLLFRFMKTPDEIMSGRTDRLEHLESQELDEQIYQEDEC

For the sequence AAGCTT, the binding signal with ERF is 1.29 fold enrichment (6-mer frequency, TF over GST control); with ETV3L, 1.31 fold enrichment (6-mer frequency, TF over GST control); in the assay with ETS2, 1.19 fold enrichment (6-mer frequency, TF over GST control); with SPDEF, 1.14 fold enrichment (6-mer frequency, TF over GST control); with ETV7, 1.38 fold enrichment (6-mer frequency, TF over GST control); in the assay with ELF5, 1.31 fold enrichment (6-mer frequency, TF over GST control). In addition, the binding signal with ETV3 is 1.2 fold enrichment (6-mer frequency, TF over GST control); with ETV6 it was 1.3 fold enrichment (6-mer frequency, TF over GST control).
TGTCAC: the binding signal in the assay with ERF was 1.13 fold enrichment (6-mer frequency, TF over GST control); with ETV3L, 1.21 fold enrichment (6-mer frequency, TF over GST control); in the assay with ETS2, 1.26 fold enrichment (6-mer frequency, TF over GST control); with SPDEF, 1.09 fold enrichment (6-mer frequency, TF over GST control); with ETV7 it was 1.29 fold enrichment (6-mer frequency, TF over GST control); with ELF5, 1.11 fold enrichment (6-mer frequency, TF over GST control). The binding signal in the assay with ETV3 is 1.08 fold enrichment (6-mer frequency, TF over GST control); with ETV6, 1.1 fold enrichment (6-mer frequency, TF over GST control).
With TTCATC, the binding signal with ERF was 1.21 fold enrichment (6-mer frequency, TF over GST control); with ETV3L, 1.24 fold enrichment (6-mer frequency, TF over GST control); with ETS2, 1.17 fold enrichment (6-mer frequency, TF over GST control); with SPDEF, 1.36 fold enrichment (6-mer frequency, TF over GST control); with ETV7 it was 1.25 fold enrichment (6-mer frequency, TF over GST control); with ELF5, 1.23 fold enrichment (6-mer frequency, TF over GST control). For the same sequence, the binding signal with ETV3 is 1.26 fold enrichment (6-mer frequency, TF over GST control); with ETV6, 1.23 fold enrichment (6-mer frequency, TF over GST control).
As for TAATGT, the binding signal is 1.06 fold enrichment (6-mer frequency, TF over GST control) with ERF; 1.11 fold enrichment (6-mer frequency, TF over GST control) with ETV3L; 1.09 fold enrichment (6-mer frequency, TF over GST control) with ETS2; 1.12 fold enrichment (6-mer frequency, TF over GST control) with SPDEF; 1.19 fold enrichment (6-mer frequency, TF over GST control) in the assay with ETV7; 1.07 fold enrichment (6-mer frequency, TF over GST control) with ELF5. The binding signal with ETV3 is 1.05 fold enrichment (6-mer frequency, TF over GST control); in the assay with ETV6, 1.09 fold enrichment (6-mer frequency, TF over GST control).
With GTGTTC, the binding signal in the assay with ERF is 1.19 fold enrichment (6-mer frequency, TF over GST control); with ETV3L it was 1.14 fold enrichment (6-mer frequency, TF over GST control); with ETS2, 1.17 fold enrichment (6-mer frequency, TF over GST control); in the assay with SPDEF it was 1.34 fold enrichment (6-mer frequency, TF over GST control); in the assay with ETV7 it was 1.11 fold enrichment (6-mer frequency, TF over GST control); with ELF5, 1.34 fold enrichment (6-mer frequency, TF over GST control). For the same sequence, the binding signal is 1.05 fold enrichment (6-mer frequency, TF over GST control) with ETV3 and 1.09 fold enrichment (6-mer frequency, TF over GST control) in the assay with ETV6.
For the sequence TCTTCA, the binding signal with ERF was 1.29 fold enrichment (6-mer frequency, TF over GST control); with ETV3L, 1.37 fold enrichment (6-mer frequency, TF over GST control); with ETS2, 1.11 fold enrichment (6-mer frequency, TF over GST control); in the assay with SPDEF it was 1.25 fold enrichment (6-mer frequency, TF over GST control); with ETV7, 1.13 fold enrichment (6-mer frequency, TF over GST control); with ELF5 it was 1.16 fold enrichment (6-mer frequency, TF over GST control). Also, the binding signal is 1.16 fold enrichment (6-mer frequency, TF over GST control) with ETV3 and 1.25 fold enrichment (6-mer frequency, TF over GST control) with ETV6.
For the sequence GTTAAG, the binding signal with ERF was 1.03 fold enrichment (6-mer frequency, TF over GST control); with ETV3L it was 1.01 fold enrichment (6-mer frequency, TF over GST control); with ETS2, 1.04 fold enrichment (6-mer frequency, TF over GST control); in the assay with SPDEF, 1.05 fold enrichment (6-mer frequency, TF over GST control); with ETV7, 1.02 fold enrichment (6-mer frequency, TF over GST control); in the assay with ELF5 it was 1.07 fold enrichment (6-mer frequency, TF over GST control). Besides, the binding signal is 1.18 fold enrichment (6-mer frequency, TF over GST control) in the assay with ETV3 and 1.02 fold enrichment (6-mer frequency, TF over GST control) with ETV6.
